Reference: PubChem BioAssay AID651592 (Sanford-Burnham Center for Chemical Genomics, 2012)
The source made the active and inactive calls.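 The calls were made as follows: active = NF-kB reporter IC50 at most 10 µM, IL-8 IC50 within fivefold of it with bacterial filtrate but not with TNF-alpha; inactive = the rest.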

The compounds below were run against Interleukin-8 (Homo sapiens) (UniProt P10145) (assay: inhibitors of NFkB activation in CF airway cells, SAR follow-up, KKLEB cells, panel, IL8 HTRF, NFkB-GFP (AID 651592;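 also: immortalized cystic fibrosis airway epithelial KKLEB cells with an NF-kB GFP reporter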)). Conditions: PAF/TNFa-induced NFkB-GFP / IL8 HTRF, mean of runs.
Interleukin-8 (Homo sapiens), sequence (P10145 whole entry, looked up): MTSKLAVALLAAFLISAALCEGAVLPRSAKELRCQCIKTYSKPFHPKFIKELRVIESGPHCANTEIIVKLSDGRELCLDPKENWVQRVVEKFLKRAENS

outcome, active:
O=C(Nc1ccc(N2CCN(C(=O)c3ccccc3Cl)CC2)cc1)c1cccnc1, O=C(Nc1ccc(N2CCN(C(=O)c3ccccc3F)CC2)cc1)c1ccccn1, O=C(Nc1ccc(N2CCN(C(=O)c3ccccc3)CC2)cc1)c1ccccc1, CCOc1ccc(NCc2cc3c(C(C)(C)C)nn(-c4ccccc4)c3[nH]c2=O)cc1, CCOc1ccc(NCc2cc3c(C(C)(C)C)nn(-c4ccc(Cl)cc4)c3[nH]c2=O)cc1, O=C(Nc1ccc(N2CCN(C(=O)c3ccccc3)CC2)cc1)c1ccncc1, CCOc1ccc(NCc2cc3c(-c4ccc(F)cc4)nn(-c4ccccc4)c3[nH]c2=O)cc1, O=C(Nc1ccc(N2CCN(C(=O)c3ccccc3F)CC2)cc1)c1cc(Br)cc(Br)c1, O=C(Nc1ccc(N2CCN(C(=O)c3ccccc3Cl)CC2)cc1)c1ccncc1, O=C(Nc1ccc(N2CCN(C(=O)c3ccc(F)cc3)CC2)cc1)c1ccncc1, O=C(Nc1ccc(N2CCN(C(=O)c3ccccc3F)CC2)cc1)c1cccnc1, O=C(Nc1ccc(N2CCN(C(=O)c3ccc(F)cc3)CC2)cc1)c1cncc(Br)c1, O=C(Nc1ccc(N2CCN(C(=O)c3ccc(F)cc3)CC2)cc1)c1ccccc1, O=C(Nc1ccc(N2CCN(C(=O)c3ccccc3)CC2)cc1)c1cncc(Br)c1, CCOc1ccc(NCc2cc3c(C)nn(-c4ccccc4)c3[nH]c2=O)cc1, Cc1ccc(NCc2cc3c(C(C)(C)C)nn(-c4ccccc4)c3[nH]c2=O)cc1
